Source: PubChem BioAssay (several laboratories)
PREPL inh – PREPL enzyme inhibitors, primary screen, biochemical, fluorescence polarization; recombinant PREPL, fluorescence polarization activity-based probe; inhibition, % at 5.96 µM; hit rate 0.68% among 320,000; in the data active = inhibition above about 43%;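 also: 0% = enzyme with DMSO and 100% = wells lacking enzyme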
UBC13 polyUb – UBC13 polyubiquitin chain formation inhibitors, primary screen, biochemical, TR-FRET, uHTS. AID 485273, 2010. inhibition, % at 20 µM. hit rate 0.47% among 330,000. Ubiquitin-conjugating enzyme E2 N (Homo sapiens), P61088; in the data active = inhibition above about 45%, passing the limit was not always enough; inconclusive = no clear call, values can overlap the other calls
RAD54 branch – inhibitors of human RAD54 branch migration, primary screen, biochemical, fluorescence, single point; RAD54 Holliday junction branch migration, FAM/BHQ fluorescence; hit rate 0.14% among 360,000; DNA repair and recombination protein RAD54-like (Homo sapiens), Q92698; inhibition, % at 10.4 µM;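 active = mean normalized replicate activity at least 40 and at least half of replicates scoring 40 or more; inconclusive = only one of the two criteria met; inactive = mean below 40 and under half of replicates reaching 40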;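 also: 0% = median of neutral control wells and 100% = median of positive control wells; inhibitors cause a drop in the FAM fluorescence signal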
Target sequence (Q92698 whole entry, looked up): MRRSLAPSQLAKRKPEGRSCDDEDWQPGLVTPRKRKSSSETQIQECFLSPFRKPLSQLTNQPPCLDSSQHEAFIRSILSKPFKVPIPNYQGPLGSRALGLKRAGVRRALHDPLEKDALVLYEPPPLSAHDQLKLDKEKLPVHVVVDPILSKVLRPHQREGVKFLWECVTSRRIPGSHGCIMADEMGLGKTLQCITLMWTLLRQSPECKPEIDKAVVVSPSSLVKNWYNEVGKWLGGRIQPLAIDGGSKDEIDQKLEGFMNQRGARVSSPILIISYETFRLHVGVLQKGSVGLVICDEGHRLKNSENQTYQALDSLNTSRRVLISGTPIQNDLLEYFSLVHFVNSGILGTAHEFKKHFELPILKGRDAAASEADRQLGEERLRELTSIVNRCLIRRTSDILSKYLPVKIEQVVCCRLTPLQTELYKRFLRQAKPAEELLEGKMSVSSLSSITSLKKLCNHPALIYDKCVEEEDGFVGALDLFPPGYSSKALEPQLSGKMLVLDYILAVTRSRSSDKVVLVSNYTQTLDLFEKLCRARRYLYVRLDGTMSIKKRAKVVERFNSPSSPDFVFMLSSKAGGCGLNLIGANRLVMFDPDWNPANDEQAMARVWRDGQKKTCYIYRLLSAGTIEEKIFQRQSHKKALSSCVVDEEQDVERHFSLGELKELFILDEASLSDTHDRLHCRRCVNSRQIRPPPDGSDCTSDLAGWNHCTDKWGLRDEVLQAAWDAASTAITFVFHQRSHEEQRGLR
RAD52 anneal inh – RAD52 DNA annealing inhibitors, primary screen, biochemical, FRET, single point, set 2 | DNA repair protein RAD52 homolog (Homo sapiens), P43351 | inhibition, % at 18.7 µM | hit rate 0.46% among 360,000 | AID 651710, 2012 | recombinant RAD52 DNA annealing, FRET fluorescence;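 active = every replicate showing at least 50% inhibition; inconclusive = mean inhibition at least 50% but not in every replicate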
beta cell repl – inducers of MIN6 beta-cell proliferation, primary screen, ATP luminescence, uHTS | proliferation, % at 10 µM | hit rate 0.29% among 330,000 | MIN6 cells proliferation, ATPlite luminescence, 48 h; cells starved in 0.2% serum; 100% = growth in 10% serum | AID 2380, 2010;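 active = compounds whose signal lies at least 3.5 SD above the mean of all wells on their plate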;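 also: 0% = DMSO-treated cells in low-serum medium and 100% = 10% serum control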
FID counter – compounds displacing fluorescent DNA intercalator, primary screen, artefact control for HCV NS3 helicase inhibitor project, biochemical, FID fluorescence; DNA fluorescent intercalator displacement; inhibition, % at 7.9 µM; hit rate 0.17% among 290,000; in the data active = inhibition above about 37%;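 also: 0% = vehicle and 100% = reference compound; higher means more ethidium bromide displaced from hairpin DNA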
Casp3 UBC13 ctr – CASP3 inhibitor validation, counterassay for project on UBE2N polyubiquitination blockers, biochemical, one dose. hit rate 4% among 1,400. inhibition, % at 20 µM. Recombinant caspase-3, Caspase-Glo 3/7 luminescence, 60 min. shares compounds with UBC13 polyUb;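 active = mean inhibition across replicates above about 26%, limit read from the data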;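 also: plate controls were DMSO with caspase-3 for no effect and DMSO wells lacking enzyme for full effect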
UBC13 confirm – UBC13 polyubiquitination inhibitors, single-point retest, confirmation, biochemical, TR-FRET, single concentration; shares compounds with UBC13 polyUb; inhibition, % at 10 µM; hit rate 68% among 1,400; in the data active = inhibition above about 45%; inconclusive = no clear call, values can overlap the other calls
Rad54 DNA ctr – DNA binding of candidate compounds, dose response, artefact control for RAD54 inhibitor project, biochemical, fluorescence polarization, cherry-pick. shares compounds with RAD54 branch. Acridine orange-DNA displacement, 20 min. AC50, µM (top dose mostly 35 µM), without a hit: at the highest dose activity change, negative = DNA binding. hit rate 8% among 460;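 active = signal drop giving an AC50 within twice the top valid tested concentration of each sample, actives reach about 35 µM in these data; inactive = activity opposite to expected, plus the rest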;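 also: polarization loss reports compound binding to salmon sperm DNA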
DNA binder FP – DNA-binding compounds via dye displacement, dose response, artefact control for RAD52 inhibitor project, biochemical, fluorescence polarization, cherry-pick; shares compounds with RAD52 anneal inh; Salmon sperm DNA/acridine orange FP displacement; hit rate 8% among 1,000; AID 652128, 2013; AC50, µM;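 active = fitted half-maximal concentration for signal loss at or below twice the highest dose tested, in every separate run, actives reach about 64 µM in these data; inconclusive = runs disagree, or flat partial signal loss, or poor fit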
Active calls of the source: *. Rows were chosen to be rich in hits. Some 1.3% of all compounds tested hit in one or more screens of this group.

`COc1ccc(Cn2cc3c(-c4ccc(F)cc4)nnc-3c3cc(OC)c(OC)cc32)cc1` gave PREPL inh -23.7, UBC13 polyUb 87.3*, RAD54 branch 63.9*, RAD52 anneal inh -242.5, beta cell repl -5.8, FID counter 4.3, Casp3 UBC13 ctr -2.3, UBC13 confirm 39.2 and Rad54 DNA ctr 0.3%.
CCCN1[C@@H]2c3ccc(-c4ccccc4)c(=O)n3C[C@@H]2[C@@H](CO)[C@@H]1C(=O)N1CCOCC1 was read as RAD54 branch -7.9 and RAD52 anneal inh -7.7.
For CCN(CC)CCNC(=O)c1cc2c(=O)n(C)c3ccccc3c2s1 the results were PREPL inh -23.1, UBC13 polyUb 55.2*, RAD54 branch 61.9*, RAD52 anneal inh 30.7, beta cell repl -0.6, FID counter 9.4, Casp3 UBC13 ctr 0.7, UBC13 confirm 62.4* and Rad54 DNA ctr -14.5%.
Screening COc1ccc(Cl)c2sc(N(CCN(C)C)C(=O)C3=COCCO3)nc12 returned RAD54 branch inconclusive, RAD52 anneal inh 36.9 and Rad54 DNA ctr 3.1%.
Screening CN(C)CCCn1c(SCC(=O)Nc2nc(-c3cccc(Br)c3)cs2)nc2ccccc2c1=O returned PREPL inh -144.5, UBC13 polyUb 116.0*, RAD54 branch inconclusive, RAD52 anneal inh 2.0, beta cell repl -7.6, FID counter 8.1, Casp3 UBC13 ctr 1.9, UBC13 confirm 134.3* and Rad54 DNA ctr -19.1%.
C[C@@H]1CCCCO[C@@H](CN(C)C(=O)c2ccccc2)[C@H](C)CN([C@@H](C)CO)C(=O)c2cc(NC(=O)Cc3ccccc3)ccc2O1 was read as RAD54 branch 6.1 and RAD52 anneal inh 8.4.
Screening CCCCN(CC)CCNC(=O)c1cc2c(=O)[nH]c3ccc(C)cc3c2s1 returned PREPL inh -36.3, UBC13 polyUb 33.8, RAD54 branch inconclusive, RAD52 anneal inh 21.6, beta cell repl -3.6, FID counter 12.7 and Rad54 DNA ctr -20.0%.
`N#Cc1cccc(-c2ccc(C3[C@@H]4CN(S(=O)(=O)c5ccccc5)C[C@H]3N4)cc2)c1` (stereo not given in full) gave RAD52 anneal inh 46.3.
`CC(C)(C)[C@H]1COC(=O)[C@@H](Cc2ccc(F)cc2)CC/C=C/C[C@@H](CC(=O)N[C@@H](CO)Cc2ccccc2)C(=O)N1` gave PREPL inh 31.7, UBC13 polyUb 17.1, RAD54 branch -15.1, RAD52 anneal inh -4.5 and beta cell repl -2.1.
For O=C(OCCNc1nc(-c2ccccc2)nc2ccccc12)c1cccnc1 the results were PREPL inh -3.0, UBC13 polyUb 9.4, RAD52 anneal inh -5.6, beta cell repl -0.3 and FID counter -5.5.
Screening N#Cc1ccc(-c2ccc([C@@H]3[C@H](CO)N4C(=O)CNC[C@@H]34)cc2)cc1 returned RAD52 anneal inh 6.5.
`Cc1ccc(-c2nc(NCCCO)c3ccccc3n2)cc1` gave PREPL inh 4.5, UBC13 polyUb -4.2, RAD54 branch inconclusive, RAD52 anneal inh -6.2, beta cell repl 0.7, FID counter 14.2 and Rad54 DNA ctr -1.6%.
For C[C@@H]1CCCCO[C@H](CN(C)Cc2ccncc2)[C@H](C)CN([C@@H](C)CO)C(=O)c2cc(NS(=O)(=O)c3ccccc3)ccc2O1 the results were RAD54 branch -3.8 and RAD52 anneal inh 25.7.
For Cc1c(NC(=O)C(C)OC(=O)Cc2ccc(F)cc2)c(=O)n(-c2ccccc2)n1C (stereo not given) the results were PREPL inh 6.2, UBC13 polyUb -5.3, RAD52 anneal inh -11.1 and beta cell repl 0.8.
`CCN1CCN(CCNC(=O)c2ccc3nc(-c4cccc(C)c4)c(-c4cccc(C)c4)nc3c2)CC1` gave PREPL inh -17.6, UBC13 polyUb 53.9*, RAD54 branch 9.5, RAD52 anneal inh 68.1*, beta cell repl -7.0, FID counter 31.4, Casp3 UBC13 ctr -1.9, UBC13 confirm 84.1* and DNA binder FP inactive.
`COc1ccc(COCC(O)CN2CCC(CN3C(=O)c4cccc5cccc(c45)C3=O)CC2)cc1OC` (stereo not given) gave PREPL inh 24.2, UBC13 polyUb 72.9*, beta cell repl -1.5, FID counter 12.3, Casp3 UBC13 ctr -4.0 and UBC13 confirm 65.1*.
For C=CC(=O)Nc1ccc(N(C)c2ccnc(Nc3ccc(N4CCN(C)CC4)cc3)n2)cc1 the results were PREPL inh 31.4, UBC13 polyUb 85.3*, RAD54 branch 74.6*, RAD52 anneal inh 100.4*, beta cell repl -6.1, Casp3 UBC13 ctr 1.7, UBC13 confirm 76.6* and Rad54 DNA ctr 4.0%.
For CC1CCCCN1CCNC(=O)c1cc2c(=O)n(C)c3ccccc3c2n1C (stereo not given) the results were PREPL inh -24.2, UBC13 polyUb 46.5*, RAD54 branch 56.7*, RAD52 anneal inh -2.1, beta cell repl 2.2, FID counter 12.3, Casp3 UBC13 ctr 1.8, UBC13 confirm 46.3* and Rad54 DNA ctr -23.5%.
For CCOC(=O)c1c(NC(C)=O)sc2c(OCC(O)CNC(C)(C)C)c(Br)ccc12 (stereo not given) the results were PREPL inh -15.3, UBC13 polyUb 45.5*, RAD54 branch inconclusive, beta cell repl -5.6, FID counter 22.1, Casp3 UBC13 ctr -6.0, UBC13 confirm 74.2* and Rad54 DNA ctr -12.0%.
For CCC(C)(C)c1ccc(OCCCC[n+]2ccccc2)c(C(C)(C)CC)c1 the results were PREPL inh 15.5, UBC13 polyUb 65.5*, RAD52 anneal inh 39.4, beta cell repl -6.1, FID counter 27.4, Casp3 UBC13 ctr -3.1 and UBC13 confirm 97.8*.
